Screening data: PubChem, National Center for Advancing Translational Sciences (NCATS)
Compounds with a hit are over-represented: about 21% of the library has one in this group of screens.
Cycloheximide cs: affects cycloheximide protein synthesis inhibition readout, counter-screen. AID 2314. max response, %. actives 12% (n = 300,000). cell reporter, cycloheximide protein synthesis inhibition counterscreen; in the data active means max response mostly above about 13%, no sharp cut-off; inactive means mostly below about 14%; further: read at 38.3 µM for the half of the compounds with a filed dose; 0% is about no effect
HCV inh: inhibitors of hepatitis C virus infection; Huh7.5.1 HCVcc-Cre infection, luciferase reporter, 44 h; Potency, µM (highest dose often 41.8 µM), inactives show at the top dose activity change, negative = inhibition, actives largely listed as inhibitors; actives 3.4% (n = 340,000); further: potency means the concentration at half of the fitted maximal effect; on the % scale 0 is the no-effect control and ±100 the full control effect
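Infectious HCVcc-Cre (~0.5 moi) was added to cells just after compound, with cells seeded 4 h earlier at 1,000 per well. Luciferase activity after 44 h culture reported infection; substrate was incubated 15 min at room temperature before reading.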
AMA1 RON2 block: AMA1-RON2 (P. falciparum) interaction inhibition. AlphaScreen AMA1-biotinylated RON2 peptide binding. Potency, µM (top dose mostly 58.2 µM), for the others: top-dose activity change, negative = inhibition, most hits filed as inhibitors. actives 0.2% (n = 360,000);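 further: potency means the concentration at half of the fitted maximal effect; 0% = vehicle wells and -100% = peptide control; nearly all actives have a fitted effect of over 45% in size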
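AMA1 (3D7) with his tag at 25 nM final met compounds first, then biotinylated RON2 peptide at 25 nM; detection used donor plus acceptor beads, 10 µg/mL apiece, read by AlphaScreen after 30 min at room temperature.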
Pf growth 48h: inhibits P. falciparum growth in the first generation, 48 h | P. falciparum luciferase growth in erythrocytes, 48 h | Potency, µM (series often up to 28.7 µM), inactives show at the highest dose activity change, negative = inhibition, usual class: inhibitors | actives 5.9% (n = 310,000) | AID 504832; further: potency means the concentration at half of the fitted maximal effect; on the % scale 0 is the no-effect control and ±100 the full control effect
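A one-generation exposure of luciferase-tagged malaria parasites in RPMI 1640/Albumax erythrocyte culture, 37 C and 5% CO2. Inhibition is inferred from decreased luminescence after adding detection reagent.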
Shiga toxin inh: blocks Shiga toxin action in Vero cells | Vero cells, Shiga toxin protein synthesis inhibition reporter | inhibition, % at 38.7 µM | actives 9.2% (n = 290,000); in the data active means inhibition mostly above about 28%, no sharp cut-off; inactive means mostly below about 43%; further: 0% is about no effect
Pf growth 96h: P. falciparum growth inhibition at 96 hour, primary screen for plastid delayed-death inhibitors. P. falciparum luciferase reporter growth, 96 h. actives 6.9% (n = 320,000). Potency, µM (series often up to 28.7 µM), for inactives: top-dose activity change, negative = inhibition, actives largely listed as inhibitors. AID 504834; further: potency means the concentration at half of the fitted maximal effect; on the % scale 0 is the no-effect control and ±100 the full control effect
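Two-generation exposure (96 h) targets delayed-death phenotype. Reporter parasites carrying integrated firefly luciferase, in red cells at 2% hematocrit and 0.05% parasitemia final, kept at 37 C, 5% CO2; luminescence loss indicates inhibition.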
* hit, by the source's call; ? = inconclusive; . = no result shown; [ ] = remark or other dose. Unless noted, the call rests on the fitted dose curve; in most records, active means well fitted curve in the direction sought with a large enough effect; inconclusive means small, poorly fitted or top-dose-only effect, or another doubt; inactive means no such curve, though single readings can be large; an effect the other way counts as inactive or inconclusive.

SMILES	Cycloheximide cs	HCV inh	AMA1 RON2 block	Pf growth 48h	Shiga toxin inh	Pf growth 96h
CC(=O)c1cccc(NC(=S)Nc2cccc3ccccc23)c1	44.5*	-10.4%	100.0%	0.2%	83.5*	6.6%
COc1ccc(CCNC(=O)c2ccc(-c3ccc([N+](=O)[O-])cc3Cl)o2)cc1OC	-0.3	7.08µM*	-29.6%	26.9%	13.7	-23.3%
COc1ccc2cc(C(=O)NCc3ccccc3CN3CCCC3)ccc2c1	.	7.08µM*	0.0%	9.28µM*	.	?
CC(C)c1cc(Cn2c3ccccc3c(=O)n2C(C)Cn2cc(CCc3ccccc3)nn2)on1 (stereo unspecified)	.	.	-8.4%	.	.	.
Nc1c(-c2cccc(Cl)c2)cnn1-c1ccccc1	45.1*	-12.1%	-5.9%	90.0%	70.5*	101.5%
O=C(CCS(=O)(=O)c1ccc(F)cc1)Nc1nc(-c2ccncc2)cs1	6.8	-28.2%	-4.5%	?	13.9	?
CC(C(=O)N1CCN=C1c1ccccc1)N1C(=O)c2ccccc2C1=O (stereo unspecified)	-1.3	11.8%	-5.6%	44.3%	-12.1	76.9%
CCOC(=O)c1cn2nc(Oc3cccc(F)c3)ccc2n1	31.3*	8.3%	6.7%	28.8%	48.6	26.9%
C/C(=N\NC(N)=S)c1cc(-c2ccccc2)c(-c2ccccc2)s1	-0.1	6.31µM*	54.0%	9.28µM*	.	?
CCOc1ccc(OCCNC(=O)c2cc(C3CC3)nc3c2cnn3C(C)C)cc1	.	3.16µM*	-25.2%	10.4µM*	.	?
CC(C)C[C@@H](CSc1ccc(Br)cc1)N1CCN(CCc2ccccc2)CCC1=O	9.8	7.6%	58.7%	?	-12.7	?
CCCNC(=O)C1(C)CCN(C(=O)Cc2ccc(OC)c(OC)c2)C1 (stereo unspecified)	.	.	-0.8%	.	.	.
COc1ccc(NC(=O)/C(Cl)=C(/Cl)S(=O)Cc2ccccc2Cl)cn1 (stereo unspecified)	-10.3	2.82µM*	-15.3%	?	-10.3	7.38µM*
Cc1ccc2nc(-c3ccc(N4C(=NC(=O)CCC(=O)O)SC5CS(=O)(=O)CC54)cc3)sc2c1 (stereo unspecified)	36.9*	12.5%	8.9%	125.9%	124.3*	159.2%
CC1CC(C)CN(C(=O)c2ccc3c(c2)OCCO3)C1 (stereo unspecified)	.	8.4%	-7.6%	2.94µM*	.	4.65µM*
COc1cc(C(=O)Oc2c(CN3CCOCC3)cc(Cl)c3cccnc23)cc(OC)c1OC	7.7	?	-71.7%	.	-7.8	?
NS(=O)(=O)c1ccc(CCNC(=O)c2ccco2)cc1	7.7	4.2%	-6.8%	6.6%	-5.5	5.9%
COc1ccc2oc(=O)c(C(=O)n3ccc(C)n3)cc2c1	2.0	17.2%	6.4%	3.8%	-14.2	.
COc1ccc(C2/C(=C(/O)c3ccc4c(c3)CC(C)O4)C(=O)C(=O)N2CCN2CCOCC2)cc1OC (stereo unspecified)	-0.5	24.1%	-1.4%	6.8%	-4.0	20.5%
O=[N+]([O-])c1ccc(N/N=C/c2sc(N3CCOCC3)nc2-c2ccccc2)c(S(=O)(=O)Nc2ccc(Cl)cc2)c1	-2.7	2.51µM*	24.2%	?	-5.2	?
C=C(C)c1cccc(C(C)(C)NC(=O)NC(c2ccccc2)c2ccc(OC)cc2)c1 (stereo unspecified)	5.8	-4.2%	4.0%[11.6 µM]	?	-8.7	11.7µM*
NC(=O)c1ccc(-c2ccc(Br)cc2)o1	12.7	-14.8%	-1.6%	?	56.3*	-50.1%
COc1ccc(O)c(C(=O)C2c3ccccc3C(=O)N2c2ccc(C)cc2)c1 (stereo unspecified)	44.0*	17.9%	-7.2%	?	80.5*	1.47µM*
O=C(Nc1cccc(Cl)c1N1CCCCC1)c1ccc2c(c1)OCCO2	-2.8	?	-4.7%	?	-13.9	0.6%
COc1ccc(CCNC(=O)c2ccc(CS(=O)(=O)c3ccc(C)cc3)o2)cc1OC	-5.9	14.1µM*	-15.9%	.	-6.0	?
SMILES	Cycloheximide cs	HCV inh	AMA1 RON2 block	Pf growth 48h	Shiga toxin inh	Pf growth 96h
COc1ccc(NS(=O)(=O)c2cccc(C(=O)NCC(c3ccc(OC)cc3)N3CCCC3)c2)cc1 (stereo unspecified)	.	-25.2%	23.4%	6.57µM*	.	7.38µM*
Cc1ccc(O)c(-c2cc(C(=O)NCc3ccc4c(c3)OCO4)[nH]n2)c1	-0.2	-5.9%	74.2%	-1.8%	6.0	0.1%
O=C1NC(c2cc(Cl)cc([N+](=O)[O-])c2O)Nc2ccccc21 (stereo unspecified)	10.0	3.2%	-14.3%	24.6%	17.2	-2.6%
COc1ccc2oc(C(=O)NCc3ccccc3CN3CCCC3)c(C)c2c1	.	?	4.8%	11.7µM*	.	?
NC(=S)NN=C(c1ccccc1)c1ccccc1	-1.8	-7.0%	89.5%	?	2.2	?
O=C(/C=C/C(=O)NCc1cccs1)NCc1cccs1	-2.8	1.9%	3.6%	6.1%	-4.2	24.8%
CN(Cc1ccc(Cl)cc1Cl)C(=O)c1cccc(S(=O)(=O)N2CCN(c3ccccc3)CC2)c1	.	12.6µM*	-16.5%	?	.	?
Cc1cc(C)nc(SCC(=O)NCC2COc3ccccc3O2)n1 (stereo unspecified)	.	13.1%	21.9%	-16.8%	.	0.5%
O=C(CC1CS(=O)(=O)CC1CC(=O)Nc1ccc2c(c1)OCCO2)Nc1ccc2c(c1)OCCO2 (stereo unspecified)	51.4*	-1.0%	4.8%	40.1%	107.2*	-9.1%
Cc1ccsc1CNCC(O)c1ccccc1 (stereo unspecified)	-1.2	20.0%	-12.7%	11.7µM*	-1.6	-25.8%
COCCN(C(=O)Cn1nnc2ccccc21)C(C(=O)NC1CCCC1)c1cccc(OC)c1OC (stereo unspecified)	-2.4	12.6%	0.0%	?	-8.5	-5.7%
Cc1ccc(C)c(OCCC(=O)Nc2cccc(S(=O)(=O)N3CCCCC3)c2)c1	.	?	-1.5%[11.6 µM]	11.7µM*	.	?
CCc1cccc(CC)c1N1C(=O)c2cc(N3CCOCC3)c([N+](=O)[O-])cc2C1=O	-5.0	17.3%	-10.5%	14.8%	8.1	11.2%
COc1ccc(OC)c(Nc2nc(=O)c3cccnc3s2)c1	3.6	-18.6%	-10.2%	7.7%	6.8	0.4%
Cc1noc(C)c1COc1ccccc1C(=O)N1CCN(S(=O)(=O)c2ccc(C(C)C)cc2)CC1	.	.	-4.5%	.	.	.
COc1ccc(C(=O)Cc2cc3ccccc3oc2=O)cc1	28.4*	0.3%	7.6%	88.9%	61.1*	5.1%
COc1ccc(Cn2ncc3c4sc(C)cc4n(C)c3c2=O)cc1	-1.9	.	.	.	19.6	.
CC1=C(C(=O)OCc2ccccc2)C(c2ccc3ccccc3c2)NC(=O)N1CCCCCC(=O)O (stereo unspecified)	-2.4	0.6%[8.37 µM]	-3.0%	?	-14.9	10.4µM*
CN(Cc1nccn1C)C(=O)c1cc(COc2ccc3ncccc3c2)on1	-2.1	?	-9.9%	-10.2%	5.5	11.0%
Cc1c(C#N)c(=O)c(-[n+]2ccccc2)c([S-])n1-c1ccc(Cl)cc1	0.8	2.0%	16.5%	11.3%	-6.7	2.2%
COc1ccc(C(=O)Nc2cc(C)cc(C)c2)cc1S(=O)(=O)N1CCOCC1	9.0	?	10.9%	-7.9%	-16.3	14.8%
COc1ccc(C(CNC(=O)c2cccc(S(=O)(=O)Nc3ccccc3OC)c2)N2CCCCC2)cc1 (stereo unspecified)	.	?	-16.1%	.	.	.
COc1ccc(/C=N/NC(=O)c2ccncc2)cc1CN1CCOCC1	-1.0	-2.4%	3.6%	4.0%	2.9	22.8%
